Results: ChEMBL document CHEMBL3988442, “University of Dundee, Small-Polar-MMV Screening Library” (2021)
In all, about 48,000 compounds went through this assay and about 13,000 (27%) showed an effect of 50% or more. Some of the results follow.

tested on: Wolbachia pipientis; test: Anti-Wolbachia Cell-Based Screen; assay type: functional; set-up: scale not given: in the data most compounds retested in dose-response had high values; conditions: 5 µM

| SMILES | Percent Effect |
| --- | --- |
| CC(=O)NCC1CCN(Cc2nc(C3CC3)no2)CC1 | 21.76% |
| Cc1ccc(C)c(CSc2nnc(C(N)C(C)C)o2)c1.Cl (stereo unspecified) | 129.6% |
| N#Cc1nccnc1N1CCC(C(O)c2cccs2)CC1 (stereo unspecified) | 6.256% |
| c1ccc(Cn2cccn2)c(CNCC2CNc3ccnn3C2)c1 (stereo unspecified) | 2.44% |
| O=C(NCC1CC1)[C@@H]1CC[C@@H]2[C@@H](CCN2Cc2ccco2)O1.O=C(O)C(F)(F)F | 95.42% |
| CCc1ccc(NC(=O)N2Cc3c(CN(C)C)nn(C)c3C2)cc1.O=C(O)C(F)(F)F | -20.31% |
| Cc1nn(C)c(C)c1CN(C(=O)c1cnc(O)cn1)C(C)C | -5.966% |
| CCc1ccsc1C(=O)NC(Cc1ccccc1)C(N)=O (stereo unspecified) | 1.098% |
| Cc1nn(C)c(Cl)c1C1CCCN1C(=O)c1ccoc1C (stereo unspecified) | 103.1% |
| O[C@@H]1C[C@@H](c2nc(-c3ccccc3)no2)N(CC2CCCCC2)C1 | -2.196% |
| CCCNC(=O)Cn1c(C)nn(C(C)(C)C)c1=O | -1.553% |
| NC(=O)c1cccc(CNC(=O)NCCOc2ccc(F)c(F)c2)c1 | 0.2822% |
| CCc1cnc(N2Cc3cnc(C(C)(C)C)nc3C2)nc1 | -2.734% |
| Cc1cc(N2CCCC(O)(CN(C)C(=O)CCN)C2)c2cnccc2n1 (stereo unspecified) | 91.76% |
| Cn1cnnc1C1CCCN(C(=O)NCc2ccccn2)C1 (stereo unspecified) | 107.2% |
| O=C(O)c1cnc2c(cnn2C2CCCC2)c1 | -9.214% |
| CC(C)CC(=O)N1CCCC2(CC(C(=O)Nc3ccccc3)=NO2)C1 (stereo unspecified) | 115.3% |
| Cc1cccc(Cl)c1NC(=O)Cn1cc(C(=O)O)ccc1=O | 9.076% |

| SMILES | Percent Effect |
| --- | --- |
| CCCc1nc(C)cc(N2CCC3(CCC(=O)N(CCO)C3)CC2)n1 | 3.34% |
| CCOCC(=O)Nc1ncc(I)cc1C | -8.606% |
| Cc1ccc(C(CNCc2cccnc2)N2CCOCC2)s1 (stereo unspecified) | 5.338% |
| Cc1ncsc1-c1nnc(C2CCN(Cc3ccc(Cl)cc3)CC2)o1 | 113.6% |
| Cc1ccc(F)cc1C(=O)N1CCOCC12CCCC2 | 111.7% |
| Cc1[nH]ncc1CCCNC(=O)Nc1ccc(S(C)(=O)=O)nc1 | 0.4286% |
| Cc1nc(CSCCC(=O)NCc2ccc(-n3cncn3)nc2)cs1 | 103.5% |
| Cc1cnccc1CN1CC[C@H](Oc2cccc(F)c2)[C@@](C)(O)C1 | 130.7% |
| Cc1ccccc1OC(C(=O)N1CCC2(CC1)CN(C)C(=O)O2)C(C)C (stereo unspecified) | -8.932% |
| CN(CCCOc1ccccc1)C(=O)c1csc(-c2nnc[nH]2)n1 | 111.9% |
| CNC(=O)Cc1ccc(NC(=O)NCC(C)c2ncc(C)s2)cc1 (stereo unspecified) | 5.803% |
| Cc1ccc2nc(CNCCCN3CCCC3)cc(O)c2c1 | -3.941% |
| Cn1cnc2c1CCN(CC(O)c1ccc3c(c1)OCCO3)C2 (stereo unspecified) | 2.698% |
| CC(CN(C)C(=O)c1cn(C)nc1-c1ccc(F)cc1F)C(=O)O (stereo unspecified) | -1.433% |
| CCN(C)S(=O)(=O)c1ccc(Cl)cc1C#N | -3.723% |
| Cn1c(CN2CCCC2c2noc(C3CC3)n2)cc(=O)n(C)c1=O (stereo unspecified) | -13.43% |
| CCN(CC(=O)NCCc1nc(C)no1)Cc1ccc(Cl)cc1 | -3.181% |
| CC(C)(O)CSCCNC(=O)c1cc(F)ccc1F | 5.192% |
